Out of some 48,000 compounds screened, about 13,000 (27%) showed an effect of 50% or more. The list shows a part of the results.
System: Wolbachia pipientis
Test: Anti-Wolbachia Cell-Based Screen
Type: functional
Set-up: scale not given: in the data most compounds retested in dose-response had high values
Settings: 5 µM

SMILES | Percent Effect [%]
COc1ccc(CCNC(=O)Nc2cc(C)nn2C)cc1 | -34.88
NC(=O)C(NC(=O)COC1CCCC1)c1ccccc1 (configuration not stated) | -1.81
CCN1CCN(C(=O)c2cnn(-c3ccccc3Cl)c2)CC1 | 0.9462
Cc1cc(CN2CCCC2c2noc(C3CC3)n2)c2ccccc2n1 (configuration not stated) | 1.295
CCc1c(C)nn(CCNC(=O)Cc2csc(C)n2)c1C | -26.69
COc1cccc(C(=O)Nc2ccc(OC3CCN(C)CC3)cc2)c1 | 16.42
CN(C(=O)c1ccc(Cl)cc1)C1CCN(c2ccccn2)CC1 | 98.58
CCNC(=O)C(C)NC(=O)Nc1ccccc1SC(F)(F)F (configuration not stated) | -8.555
CCN(CC)c1ccc(CNC(=O)c2ccc(=O)[nH]n2)cn1 | -14.62
COc1ccccc1N1CCN(C(=O)CSC(C)C)C(C)C1 (configuration not stated) | -5.211
COc1c(CNC2CCCOc3ccc(F)cc32)c(C)nn1C.Cl (configuration not stated) | -15.22
CN(Cc1ccc(OCC(=O)N2CCOCC2)cc1)S(C)(=O)=O | -1.865
COc1cccc(CN2CC(O)CN(S(C)(=O)=O)CC2=O)c1OC (configuration not stated) | 96.57
CN(Cc1cn2c(n1)CN(C1CCOC1)CC2)Cc1ccco1.O=C(O)C(F)(F)F.O=C(O)C(F)(F)F (configuration not stated) | -12.79
CN(C)C(=O)COc1ccccc1CNC1CCc2ncnn2C1 (configuration not stated) | -0.6489
CC(=O)Nc1nc(C(=O)NC(C)c2ccc(F)c(F)c2)cs1 (configuration not stated) | 54.27
COc1c(C2CCCN2C(=O)c2ccco2)c(C)nn1C (configuration not stated) | -0.9591
Cn1cccc1C(=O)N1CC[C@H]2[C@H]1CCN2CC1CCOCC1.O=C(O)C(F)(F)F | -12.52
CCOCC1CN(S(C)(=O)=O)Cc2nn(C)cc21 (configuration not stated) | -37.27
CCCN1CCC(Cc2noc(-c3[nH]cnc3C)n2)CC1 | 95.32
Cc1ccsc1C(Cc1ccccc1)NC(=O)CNC(=O)C1CC1 (configuration not stated) | -6.693
CCN(CC1CCOC1)C(=O)c1ccccc1N1CCOCC1 (configuration not stated) | 5.823
CC(C)OCCC(=O)Nc1ncn(CC(=O)N2CCCCCC2)n1 | -17.71

SMILES | Percent Effect [%]
CCc1nc2n(n1)CC(NCc1nc3ccccc3o1)CC2 (configuration not stated) | -13.4
CSC(C)(C)CNC(=O)NCCC1CCN(C)CC1 | 0.9558
CC(=O)c1ccc(-c2cnn(CC(=O)Nc3cc(C)nn3C)c2)nc1 | 2.251
COCCC(=O)N(Cc1ccccn1)Cc1ccccc1C | 13.85
CC(=O)NCC(=O)N1CCC2(CC1)NC(=O)CC2c1cnn(C)c1 (configuration not stated) | 117.4
CCn1nc(C)c(S(=O)(=O)Nc2ccccc2C(=O)OC)c1C | -6.756
Cc1cccnc1NCCNc1cc(C(C)C)nc2ccnn12 | 101.8
CC(=O)NC[C@H]1COCc2nc3cc(S(C)(=O)=O)ccc3n21 | -22.59
CSc1ccc(-c2nc(CN3CCC(C(N)=O)CC3)c(C)o2)cc1 | 12.72
CNc1nc2c(s1)C(=O)CN(C(=O)NCc1ccccc1)C2 | -1.017
CCc1nc(CC(=O)N2CCN(c3cnccn3)CC2)cs1 | 8.255
CCCNc1ccc(C(=O)NCCc2cccc(Cl)c2)cn1 | 116.4
Cc1c(NCc2cccnc2)cccc1C(=O)N1CCC(N(C)C)C1 (configuration not stated) | 115.4
CS(=O)(=O)c1cc(Cl)cnc1C1CCCN(C(=O)C2CCOCC2)C1 (configuration not stated) | 120.4
Cc1nn(CCO)c(C)c1CNC1CCC(C)(C)c2ccccc21 (configuration not stated) | -8.145
Cc1nccn1CC1CCCN1CCCc1nc(-c2cccs2)no1 (configuration not stated) | 8.035
CCc1nc(C)c(-c2nccn2CC2CCN(C3CCCC3)CC2)[nH]1 | -19.3
Cc1cc(S(=O)(=O)NCC[S+](C)[O-])c(F)cc1F (configuration not stated) | 90.6
Cc1nc(COC[C@]23COC[C@H]2CN(Cc2ccoc2)C3)cs1.O=C(O)C(F)(F)F | -5.417
CC(C)NC(=O)N1CCC2(CC1)CC[C@@]1(C(=O)N(C)C)CN(C)C[C@@H]21 | -18.22
CCCN(C)c1ncc2c(n1)N(C)CCN(CC1CC1)C2=O | 98.31
CCOC(=O)N1CCN(c2nc(NC3CC3)c3ccccc3n2)CC1.Cl | 12.46
Cc1nc(C)n(CC2CN(CCc3ccncc3)CCO2)n1 (configuration not stated) | -6.873

SMILES | Percent Effect [%]
CN(C)c1nccc(NCc2cc(-c3ccco3)n[nH]2)n1 | 126.3
CCCc1noc(CCC(=O)N2CCCC2c2noc(C3CC3)n2)n1 (configuration not stated) | -5.991
COCCN(C)CCN1CC2(CCN(C3CCOC3)CC2)OC1=O (configuration not stated) | -5.724
COCC(=O)N1CCCCC1c1nc(CN(C)C(C)=O)cc(N(C)C)n1 (configuration not stated) | 103.1
COCCc1noc(CNC2CCSC2)n1 (configuration not stated) | 7.087
Cc1ccc(CNCC2Cn3nncc3CO2)o1 (configuration not stated) | 84.72
O=C(O)C(F)(F)F.O=C(O)C(F)(F)F.O=C(c1c[nH]cn1)N1CCC(F)(F)C2(CCN(c3ccccn3)C2)C1 (configuration not stated) | 6.098
CC(C)Sc1nnnn1C1CCCC1 | -35.1
Cc1nc(C)n(CC2CCCN(CCC(=O)Nc3cc(C)on3)C2)n1 (configuration not stated) | 101.8
Cn1cnc2c1C(COCC1CC1)CN(C(=O)c1cccs1)C2 (configuration not stated) | -12.17
COCCCN1CC2(CCN(C(=O)Cc3csc(C)n3)CC2)CC1=O | -10.63
CCCSCC(=O)Nc1ncn(CC(=O)NCc2ccccc2)n1 | 0.11
CN1CCN(Cc2cnc3n2CCN(C(=O)N2CCCC2)C3)CC1 | -14.55
O=C(CCN1CCCCO1)NCCSc1cnn[nH]1 | -10.06
Cc1cc(C(=O)N2C[C@@H]3COC[C@]3(c3nnc(C4CC4)o3)C2)on1 | -20.3
Cc1cccc(CN2CCc3onc(CO)c3C2)n1.O=C(O)C(F)(F)F | 107.8
Cc1ccc2c(n1)N(C)CCN(C(=O)NC1CC1)C2.O=C(O)C(F)(F)F | 4.586
CN(C)C(=O)CN1CC[C@H]2CN(S(C)(=O)=O)C[C@@H]2C1=O.O=C(O)C(F)(F)F | -14.63
Cc1cnccc1CN1Cc2ccccc2O[C@]2(CC[C@H](CO)CC2)C1 | 131.4
c1ccc2c(N3CCSCC3)cnnc2c1 | -7.227
CC(=O)NC(Cc1c[nH]c2cc(F)ccc12)C(=O)Nc1nonc1C (configuration not stated) | -8.72
O=C1N(Cc2cccc(F)c2F)CCCC1(O)CNCC1CCCCC1 (configuration not stated) | -14.65
Cc1cn2c(n1)CCC(NC(=O)c1ccc(CS(C)(=O)=O)cc1)C2 (configuration not stated) | 1.181

SMILES | Percent Effect [%]
O=C(Nc1cc(-c2ccncc2)no1)C1CCC1 | -23.1
COc1cc(-c2cc(NC3CCCC3)nc3[nH]ccc23)nc(N)n1 | -4.005
O=C(NCCNc1ncccn1)C1CCN(C(=O)c2ccoc2)CC1 | 101.2
CN(Cc1csc(-c2cccs2)n1)Cc1ncccc1C(=O)O | 6.204
CCc1c(C)nc(SCc2ccccn2)[nH]c1=O | 110.7
CN(C)C(=O)N1CCN(C(=O)Nc2nc(-c3ccccc3)ns2)CC1 | -9.811
CCNC(=O)N1CC[C@H]2CC(=O)N(CCN3CCNC3=O)CC[C@H]2C1 | 12.62
CC(C)CCN(C(=O)Nc1cccc(C(=O)N(C)C)c1)C1CC1 | -4.492
COC(=O)C(NC(=O)COC1CCCCC1)c1ccccc1 (configuration not stated) | 3.192
COCCC(C)NCc1ccccc1-n1ccnc1 (configuration not stated) | -12.2
CC(C)c1nnc2n1CCN(C(=O)CN1Cc3ccccc3C1=O)C2 | -9.252
Cc1cc(C)n(Cc2cc(C(=O)N[C@H]3CCCCNC3=O)n[nH]2)n1 | 1.384
CS(=O)(=O)N1CCCC12CCN(Cc1nccs1)CC2.O=C(O)C(F)(F)F | -14.48
Cc1cccc(CN2CC3(CCN(C4CCOC4)CC3)OCC2=O)n1.O=C(O)C(F)(F)F.O=C(O)C(F)(F)F (configuration not stated) | 100.8
CC(C)N(C)Cc1nnc2n1CCCN(C(=O)c1ccco1)C2 | 10.89
Cc1cc(C)cc(C2(C(=O)N3CCCC(n4cncn4)C3)CC2)c1 (configuration not stated) | 4.808
CC(C)n1cc(-c2c(C#N)c(N)nc3c2COCC3)cn1 | 109.6
Cc1cccc(CN2C(=O)CCC23CCN(C(=O)NC(C)C)CC3)n1.O=C(O)C(F)(F)F | 107.8
Cn1c2ccc(F)cc2c2ncn(CCCN(CCO)CCO)c(=O)c21 | 122.3
O=c1[nH]nc2c(S(=O)(=O)N3CCCCC3)cccn12 | 132.6
Cn1cc(N2CCC3(CCN(S(=O)(=O)C4CC4)C3)C2=O)cn1 (configuration not stated) | -13.56
CCOCCCn1c(NC(=O)c2cnc(C)cn2)nc2ccccc21 | 19.12
O=C1CC[C@H]2[C@H](CCN2C(=O)C2CCCO2)N1Cc1ccncc1 (some centres not stated) | 9.155

SMILES | Percent Effect [%]
O=C(Nc1ccccc1)C1CN(C(=O)c2cccs2)CC12CCOCC2 (configuration not stated) | -0.3117
CN(C)c1cncc(C2CCN(CCO)CC2)n1 | -9.091
Cc1ncc(CNCC2CCC(C(N)=O)CC2)n1-c1ccccc1 (configuration not stated) | -1.319
CCN(CC)S(=O)(=O)c1ccc2c(c1)N(Cc1ccccn1)C(=O)CS2 | 124.5
CNC(=O)CCc1cc(C)nc(C2CCN(C(=O)CN(C)C)CC2)c1 | 154.4
CN(C)CCn1c2c(ccc1=O)CC(NC(=O)c1ccsc1)CC2.O=C(O)C(F)(F)F (configuration not stated) | 112.1
CN1CCN(Cc2noc(CCc3nc(-c4ccccc4)no3)n2)CC1 | 3.84
CC(=O)N1CCCC(C(=O)N2CCN(c3cnn(C)c(=O)c3)CC2)C1 (configuration not stated) | -1.408
Cc1cnn(C(C)C2CC2)c1NC(=O)c1ncccc1O (configuration not stated) | 16.76
c1cc2c(c(-c3cc(N4CCOCC4)ncn3)c1)CCNC2 | 6.934
O=C(O)C(F)(F)F.O=C1NC2(CCN(CC3CC3)CC2)CC1c1ccccc1 (configuration not stated) | -3.708
CN1N=C(C(=O)N2CCCC(CCc3ccccc3)C2)CCC1=O (configuration not stated) | -44.22
COCCN(C)CC1CCCN1S(=O)(=O)Cc1ccccc1F (configuration not stated) | 4.481
Cc1nc(N2Cc3cnn(Cc4ccc(F)cc4)c3C2)no1 | -13.57
O=C1CC(c2cccs2)Cc2nc(O)c(C(=O)N3CCCC3)cc21 (configuration not stated) | -9.305
Cc1nnc(CN(C)Cc2nc3c(s2)CCCC3)o1 | -39.73
COc1ccc(C(=O)N2C[C@@H](CN3CCCCC3)[C@@H](CO)C2)cc1Cl | -0.8846
CC(=O)N[C@@H]1CN(C(=O)c2ccc[nH]2)C[C@H]1c1ccc(C)o1 | -8.166
Cc1nc(CCNC(=O)NC2CCCN(c3ncccn3)C2)cs1 (configuration not stated) | 107.1
CCc1c(C(=O)N2CC[C@H](N3CCOCC3)[C@H](CCCO)C2)csc1C | -10.58

Reference: ChEMBL document CHEMBL3988442, “University of Dundee, Small-Polar-MMV Screening Library” (2021)
